Source: PubChem BioAssay (National Center for Advancing Translational Sciences (NCATS))
In the library only some 1.8% were active in any assay of this set; here they are far more common.
GLP-1R inv ag: inverse agonists of human GLP-1 receptor; P43220; HEK293 GLP-1R CRE-luciferase, luminescence, 24 h; GLP-1R form is constitutively active; Potency, µM (highest dose often 38.3 µM), for inactives: at the top dose activity change, negative = inhibition, hits mostly inhibitors; hit rate 1.6% among 410,000; AID 624417; also: potency is read from the fitted curve at half-maximal effect; % is scaled to controls: 0 for no effect and ±100 for the full control effect; nearly all actives have a fitted effect of over 55% in size
Target sequence (P43220 whole entry, looked up): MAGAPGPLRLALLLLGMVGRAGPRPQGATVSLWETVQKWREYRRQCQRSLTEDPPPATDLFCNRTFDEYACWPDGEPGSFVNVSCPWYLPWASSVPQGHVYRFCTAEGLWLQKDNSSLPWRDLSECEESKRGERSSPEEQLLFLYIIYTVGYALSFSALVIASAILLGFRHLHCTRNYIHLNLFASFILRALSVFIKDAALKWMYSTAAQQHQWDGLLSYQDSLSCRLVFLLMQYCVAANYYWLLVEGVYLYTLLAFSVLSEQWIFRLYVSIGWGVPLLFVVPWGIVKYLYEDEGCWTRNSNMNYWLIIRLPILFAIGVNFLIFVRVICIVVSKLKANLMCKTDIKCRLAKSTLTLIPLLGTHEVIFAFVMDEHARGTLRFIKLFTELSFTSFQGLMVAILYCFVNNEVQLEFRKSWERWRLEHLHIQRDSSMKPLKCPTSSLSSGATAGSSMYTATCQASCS
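Cells are plated, allowed 12 hours at 37 deg C, then treated with compounds for 24 hr before luciferase detection reagent is added and luminescence is read after 12 min at room temperature. The HEK293 line carries constitutively active GLP-1R with a cAMP-responsive reporter.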
TSHR antag: blocks TSH signaling through the human TSH receptor; TSHR-expressing cells, TSH-stimulated cAMP HTRF, 2 h; hits give low values; activity change, negative = inhibition, % at 11.5 µM; hit rate 0.2% among 330,000;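 active = activity change below a set negative limit, meaning inhibition stronger than a set level, cut at about -70% in these data; inconclusive = activity change between two set negative limits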; also: % is scaled to controls: 0 for no effect and ±100 for the full control effect
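Inhibition of cAMP made by TSHR-expressing cells under TSH stimulation (4nM final, EC80; 2 h, 37 deg C) is quantified with a one-step lysis HTRF kit, anti-cAMP cryptate versus cAMP-d2.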
PTHR1 agonist: PTHR1 (human) receptor agonism | Q03431 | HEK293 GP2 PTHR1 cells, GloSensor cAMP luminescence, 1 h | Potency, µM (highest dose often 115 µM), without a hit: at the highest dose activation, actives largely listed as activators | hit rate 0.075% among 410,000 | AID 743266; also: potency is read from the fitted curve at half-maximal effect; nearly all actives have a fitted effect of over 55% in size
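HEK-293-derived GP2 cells expressing PTHR1 and a GloSensor cAMP reporter, 3,000/well, plated overnight, given luciferin plus IBMX (each 0.5 mM as added) for 1 h at 37 °C, then compound for 1 h at 37 °C. Luminescence was read after 15 min at room temperature.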
GLP-1R agonist: GLP-1 receptor (human) agonism; hit rate 0.007% among 380,000; AID 624172; Potency, µM (top dose mostly 45.6 µM), for inactives: at the highest dose activation, actives largely listed as activators; HEK293 GLP-1R CRE-luciferase, luminescence, 4-6 h; cells express a hypersensitive GLP-1R form; P43220; also: potency is read from the fitted curve at half-maximal effect; % of control where 0% means no effect
HEK293 tox: cytotoxicity counter-screen for GLP-1 receptor inverse agonists; HEK293 cAMP-luciferase reporter cells, luminescence, 24 h; Potency, µM (titrated, usually from 38.3 µM), without a hit: at the highest dose activity change, negative = inhibition, hits mostly inhibitors; hit rate 0.13% among 410,000; AID 624418;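 also: loss of luciferase light is scored as toxicity; potency is read from the fitted curve at half-maximal effect; % is scaled to controls: 0 for no effect and ±100 for the full control effect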
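Here, cytotoxicity is scored as loss of luminescence. The MLSMR collection was tested on cells seeded in medium containing 10% Nu serum, with a 24 hr compound exposure preceded by 12 hours of culture.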
Active calls of the source: *; i = inactive; ? = inconclusive; nt = not tested or not shown; [ ] = another dose, or the depositor's remark. Unless noted, calls follow the shape of the dose curve; as a rule, active = well fitted curve in the direction sought with a large enough effect; inconclusive = small, poorly fitted or top-dose-only effect, or another doubt; inactive = no such curve, though single readings can be large; an effect the other way counts as inactive or inconclusive.

SMILES	GLP-1R inv ag	TSHR antag	PTHR1 agonist	GLP-1R agonist	HEK293 tox
Cc1nc(N2CCN(c3ccccn3)CC2)c2c(C)c(C(=O)Nc3ccc(Br)cc3C)sc2n1	7.2%	1.0	-5.9%	-0.3%	-6.2%
Cc1ccc(N2CCN(CC(O)COc3cccc4ccccc34)CC2)cc1 (centres undefined)	11.2µM*	5.1	-26.3%	-6.3%	?
Cc1cccc(NC(=O)N2CCc3c(sc4c3CCCC4)C2c2ccc(F)cc2)c1 (centres undefined)	?	nt	i	nt	0.0%
Cc1c(C(=O)N2CCCC2)oc2c1-c1nn(CC(=O)NCc3cccc(Br)c3)cc1CC2	6.5%	nt	-27.6%	nt	-4.3%
CO[C@]1(NC(=O)Cc2cccs2)C(=O)N2C(C(=O)O)=CC(COC(N)=O)S[C@H]21 (some centres undefined)	nt	nt	nt	-4.4%	nt
NS(=O)(=O)c1ccc(NC(=S)NCc2ccc(Cl)cc2)cc1	3.98µM*	-13.9	?	2.2%	-1.9%
Cn1nc(C(=O)Nc2sc3c(c2C#N)CCCC3)ccc1=O	-0.3%	-9.5	44.7µM*	0.3%	4.9%
CC(Nc1nc(-c2ccncc2)nc2ccccc12)c1ccccc1 (centres undefined)	7.08µM*	18.6	-3.7%	?	10.9%
Cc1ccc(Cl)cc1Nc1sc(C(=O)c2ccc(F)cc2)c(N)c1S(C)(=O)=O	-9.8%	nt	-29.6%	nt	-19.7%
COc1cc(NC(=O)c2cnc(N)s2)cc(C(=O)Nc2cccc(C(F)(F)F)c2)c1	12.6µM*	-8.1	-35.3%	-1.0%	13.0%
O=C(CCC(=O)N1CCN(c2ccc(Cl)c(Cl)c2)CC1)c1ccccc1	11.2µM*	-9.5	-26.6%	-5.1%	4.8%
CO[C@@H]1[C@@H]([C@H](C)[C@@H]2O[C@@]3(CC[C@@](C)([C@H]4CC[C@@](C)([C@H]5O[C@H]([C@H]6O[C@](C)(O)[C@H](C)C[C@@H]6C)C[C@H]5O[C@H]5C[C@@H](OC)[C@H](OC)[C@@H](C)O5)O4)O3)C[C@@H](O)[C@@H]2C)O[C@@](O)(CC(=O)O)[C@H](C)[C@H]1OC	nt	nt	nt	-4.4%	nt
CC(C(=O)O)c1ccc(/C=C2\CCCCC2=O)cc1 (centres undefined)	nt	nt	nt	0.4%	nt
S=C(Nc1ccc(Cl)c(Cl)c1)NC1CCCCC1	-16.4%	-42.1	-8.6%[57.5 µM]	5.7%	12.6µM*
COc1ccc2c(CC(=O)Nc3ccc(C)cc3)coc2c1	-0.3%	nt	-50.2%	nt	7.2%
COc1ccccc1C(=O)NNC(=O)c1nn(Cc2ccccc2)c(=O)c2ccccc12	?	18.3	i	10.3%	10µM*
Cc1ccc(C2Nc3cc(C)c(C)cc3-n3c(-c4ccccc4)c4c(=O)n(C)c(=O)n(C)c4c32)o1 (centres undefined)	?	nt	-19.1%	nt	-10.8%
COc1cc(C2C(C#N)=C(N)N(Nc3ccccc3)C3=C2C(=O)CC(C)(C)C3)ccc1OCc1ccccc1 (centres undefined)	3.16µM*	-3.5	-18.0%[57.5 µM]	-13.8%	14.1%
Cc1cc(C)c2ccc(N)nc2c1O	12.6µM*	-1.1	i	-21.6%	?
COc1cc(OC)cc(-c2nc3nc(C)c(CCC(=O)Nc4ccc(C)cc4C)c(C)n3n2)c1	8.3%	nt	-17.5%	-0.4%	14.6%
Cc1ccc(CSCc2nnc(SCC(=O)N3CCN(c4ccccc4)CC3)n2C)cc1	7.94µM*	-14.2	-44.9%[57.5 µM]	0.2%	16.1%
N#CCc1ccc(OCCCN2CCC(C(O)(c3ccccc3)c3ccccc3)CC2)cc1	?	nt	-17.9%	0.2%	?
CCOc1cc(C#N)c(NC(=O)c2ccc(OC)c(S(=O)(=O)N3CCN(c4ccccc4)CC3)c2)cc1OCC	5.1%	nt	-9.4%	nt	1.6%
O=C(NC1CCCC1)C(c1ccc(F)cc1)N(C(=O)Cc1cccs1)c1ccc2c(c1)OCCO2 (centres undefined)	0.0%	-9.7	i	2.1%	8.7%
COCCN1CCC(CNCc2cn[nH]c2-c2ccc(C)c(C)c2)C1 (centres undefined)	?	11.1	-22.8%	16.1%	-17.5%
SMILES	GLP-1R inv ag	TSHR antag	PTHR1 agonist	GLP-1R agonist	HEK293 tox
S=C(Nc1ccc(Cl)c(Cl)c1)NC1CCN(Cc2ccccc2)CC1	3.16µM*	-9.4	-24.6%[57.5 µM]	-21.6%	?
Cc1c(Cl)cccc1NC(=O)CCS(=O)(=O)c1ccc2c(c1)CC(=O)N2C	0.4%	nt	10.8%	nt	3.5%
O=C(CSc1nc2c([nH]c3ccccc32)c(=O)n1-c1ccccc1F)Nc1cccc(C(F)(F)F)c1	11.2µM*	nt	-14.2%	3.0%	-22.3%
CCC(=O)Nc1nc(CC(=O)Nc2ccccc2OC)cs1	19.3%	12.3	i	-1.8%	1.3%
S=C(N/N=C/c1ccccc1Cl)Nc1ccccc1	?	41.1	i	11.7%	3.98µM*
COc1ccc(-c2onc(C)c2C)cc1S(=O)(=O)Nc1ccc(OC(F)(F)F)cc1	12.6µM*	nt	-91.6%	nt	-5.3%
Cc1ccc(C(=O)NCCCn2ccnc2)cc1[N+](=O)[O-]	-18.4%	3.2	6.4%	-1.5%	1.4%
COc1ccc(S(=O)(=O)NCCc2cn3ccsc3n2)cc1OC	16.2%	nt	-7.6%	nt	-13.5%
O=C(CCl)N(Cc1cc(=O)[nH]c2ccccc12)c1ccccc1	2.82µM*	3.2	-38.7%	-7.8%	?
CN(C)c1ccc(C(=S)N2CCN(Cc3ccccc3)CC2)cc1	11.2µM*	-13.0	-21.1%	-6.6%	-27.8%
O=C(Nc1cccc(Br)c1)N1CCN2CCCCC2C1 (centres undefined)	1.9%	nt	?	nt	-2.8%
COc1ccc(NC(=O)Nc2cccc3c2O[C@H](CN(C)C(=O)Nc2ccc(C(F)(F)F)cc2)[C@@H](C)CN([C@H](C)CO)C3=O)cc1	2.5%	-7.0	i	-2.1%	0.4%
O=C(NCc1ccc(Cl)cc1)C1CCN(S(=O)(=O)Cc2ccccc2)CC1	0.2%	nt	-14.3%	nt	-5.5%
COc1cccc(OCC(O)CN2CCN(c3ccc(Cl)cc3)CC2)c1 (centres undefined)	10µM*	7.4	-13.4%	-0.9%	0.8%
CN(C)C(=S)Nc1nc2ccccc2s1	0.631µM*	5.1	-46.5%	-2.1%	?
COc1ccccc1CCNC(=O)Cc1c(C)c2cc(Cl)c(O)cc2oc1=O	20.4%	nt	i	nt	222.7%
O=C(NCC(c1ccco1)N1CCc2ccccc21)c1cccc([N+](=O)[O-])c1 (centres undefined)	10µM*	-10.8	i	22.8%	-5.1%
Cc1ccc2c(c1)cc1c(=O)n(Cc3cccc(Cl)c3)nc(C)n12	5.9%	nt	i	nt	2.7%
